Hits are enriched below; roughly 0.97% of the tested compounds scored in any of these assays.
S1P4 ag – human S1P4 receptor agonism; O95977; S1P4-expressing cell line, agonist reporter assay; activation, % at 4.98 µM; 220,000 tested, 0.35% active; AID 1509; in the data active = activation above about 11%;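 note: 0% = DMSO vehicle and 100% = reference agonist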
S1P4 antagonist – human S1P4 receptor antagonism | inhibition, % at 4.98 µM | O95977 | 220,000 tested, 0.26% active | S1P4-expressing cells, antagonist mode, reporter read-out | AID 1510; in the data active = inhibition above about 29%;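 note: 0% = wells stimulated with agonist and 100% = vehicle wells without agonist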
Hsp70 act – transcriptional activators of Hsp70; 200,000 tested, 0.04% active; HeLa Hsp70 promoter luciferase reporter, luminescence; scaled: vehicle 0, proteasome-inhibitor control 100%; activation, % at 10 µM;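 active = activation above the mean across all tested compounds plus 3 SD, cutoff set per campaign, cut at about 5.5% in these data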;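 note: 100% = MG132 at 30 µM as the positive control and 0% = DMSO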
S1P3 antag – blocks the human S1P3 receptor; Q99500; inhibition, % at 4.98 µM; 170,000 tested, 0.27% active; CHO S1P3 NFAT-BLA reporter, FRET fluorescence, antagonist mode;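 active = inhibition above the plate cutoff, the mean inhibition of test wells on that plate plus 3 SD, cut at about 28% in these data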;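 note: cells challenged with S1P at its EC80 of 0.8 µM; blue over green emission ratio from cleaved BLA substrate after 4 h stimulation; 0% = S1P-stimulated wells and 100% = unstimulated DMSO-only wells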
Target sequence (Q99500 whole entry, looked up): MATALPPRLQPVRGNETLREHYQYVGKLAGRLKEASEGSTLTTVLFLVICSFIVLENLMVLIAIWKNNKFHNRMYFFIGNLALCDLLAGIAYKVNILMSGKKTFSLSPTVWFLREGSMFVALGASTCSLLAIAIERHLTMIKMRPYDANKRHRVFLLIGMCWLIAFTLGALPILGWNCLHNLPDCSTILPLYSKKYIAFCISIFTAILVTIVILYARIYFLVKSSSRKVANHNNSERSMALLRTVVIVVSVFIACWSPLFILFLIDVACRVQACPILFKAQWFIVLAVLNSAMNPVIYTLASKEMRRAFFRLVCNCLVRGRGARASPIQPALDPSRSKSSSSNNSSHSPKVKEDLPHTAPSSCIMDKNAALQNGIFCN
AI-2 QS mod – modulates the Vibrio harveyi AI-2 quorum sensing system; AID 2094; 300,000 tested, 0.4% active; Vibrio harveyi JMH597 AI-2 luminescence/OD600 ratio, 9 h; active compounds read low; strain lacks LuxN and CqsS sensors; 0 = neutral-control median; activity change, % at 7.5 µM; in the data active = activity change below about -75%, passing the limit was not always enough; inconclusive = no clear call, values can overlap the other calls;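 note: luminescence divided by OD600 gain over 9 h not by final OD600 alone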
S1P4 ag conf – human S1P4 agonism, confirmation; S1P4 agonist cell-based reporter assay; shares compounds with S1P4 ag; activation, % at 4.98 µM; 740 tested, 7% active; in the data active = activation above about 12%;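 note: 0% = vehicle and 100% = full reference agonist response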
S1P1 agonist – activates human S1P1, counter-screen for S1P4 agonists. shares compounds with S1P4 ag. S1P1 agonist cell-based assay, activation. activation, % at 4.98 µM. 740 tested, 4% active. AID 1563; in the data active = activation above about 21%;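 note: 0% = vehicle wells and 100% = reference agonist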
* hit, by the source's call; ? = inconclusive; nt = no result given.

SMILES | S1P4 ag | S1P4 antagonist | Hsp70 act | S1P3 antag | AI-2 QS mod | S1P4 ag conf | S1P1 agonist
COc1ccc(CC(=O)NNS(=O)(=O)c2ccccc2)cc1OC | 12.3* | -13.3 | -0.2 | -7.0 | 86.6 | -2.5 | -2.4
Fc1ccc(-c2nnc3ccccn23)cc1 | 29.3* | 1.2 | 0.0 | -5.4 | 16.5 | -2.0 | 1.9
COc1ccc(C)cc1NC(=O)CNC(C)C(=O)Nc1cc(Cl)ccc1Cl (stereo not drawn) | -1.4 | -2.5 | 0.1 | -15.1 | 11.2 | nt | nt
CC(=O)c1ccc(Oc2ccc(C(=O)c3ccc(C)c(C)c3)cc2[N+](=O)[O-])cc1 | 13.6* | 10.8 | -0.5 | -9.2 | 15.2 | -1.6 | -2.9
N#Cc1nc(-c2cccs2)oc1NCc1ccco1 | -1.5 | -6.7 | 0.2 | -9.3 | -57.7 | nt | nt
O=C(CCn1c(=O)oc2ccccc21)Nc1ccc(C(=O)O)cc1 | nt | nt | nt | nt | 10.7 | nt | nt
COc1ccc(/C=C/C(=O)c2ccc([N+](=O)[O-])o2)cc1OC | nt | nt | nt | nt | 52.1 | nt | nt
COc1ccc2c(c1OC)C(=O)OC2Nc1ccccn1 (stereo not drawn) | -0.9 | -3.4 | -0.1 | -52.0 | 27.1 | nt | nt
COc1ccc(C(=O)Nc2nc(N)n(-c3ccccc3)n2)cc1 | 41.7* | -11.2 | -0.5 | -24.4 | 34.6 | -3.0 | -8.6
CC(C)C(CCNC(=O)CC(Cc1ccccc1)c1ccco1)c1ccco1 (stereo not drawn) | 0.8 | -2.3 | -0.5 | nt | 20.9 | nt | nt
Cc1cc(OCCN2CCCCCC2)ccc1[N+](=O)[O-] | 24.4* | -18.8 | -0.2 | 1.4 | 6.7 | -0.6 | 6.7
O=C(CSc1nc2ccccc2c(=O)n1-c1ccc(F)c(Cl)c1)Nc1cccc(S(=O)(=O)N2CCOCC2)c1 | 29.7* | 17.9 | -0.4 | -0.1 | 24.2 | -1.2 | 1.7
CCOc1ccc(-c2cc3nc(C4CCN(C(=O)OC(C)(C)C)CC4)c(C(=O)O)cn3n2)cc1 | 126.0* | 2.4 | 0.1 | -6.4 | 31.7 | -1.9 | -8.1
CC(=O)Nc1nc(SCc2ccc(Cl)cc2Cl)n[nH]1 | 11.6* | 9.8 | -0.2 | nt | 30.9 | -2.1 | -0.5
O=C(CSc1c(F)c(F)cc(F)c1F)Nc1ccc(C2SCCS2)cc1 | 0.6 | 7.1 | nt | -43.3 | 4.3 | nt | nt
O=C(O)/C=C/C(=O)NC1CCCCCCCCCCC1 | -1.0 | 5.0 | nt | -6.2 | 23.9 | nt | nt
COC(=O)c1ccc(NC(=O)CCn2c(=O)oc3ccccc32)cc1 | 13.2* | 2.3 | -0.1 | -15.0 | 11.9 | -0.2 | -2.6
CSc1ccc(NC(=O)Nc2cccn(Cc3ccccc3)c2=O)cc1 | 33.5* | -24.4 | -0.3 | 10.6 | 27.4 | -1.0 | 6.0
COc1ccc2c(c1OC)C(=O)OC2Nc1ccccc1S(=O)(=O)C(F)F (stereo not drawn) | 17.1* | -32.1 | -0.5 | 1.4 | -0.5 | 0.1 | 2.9
Cn1c(CNC(=O)OC(C)(C)C)nnc1SCc1c(Cl)cccc1Cl | 55.8* | -5.0 | nt | 6.2 | -11.9 | -2.0 | -10.8
COCCN(C(=O)c1ccc(-c2ccc(Cl)cc2)o1)c1c(N)n(Cc2ccccc2)c(=O)[nH]c1=O | nt | nt | nt | nt | -7.3 | nt | nt
O=C(CSc1nnnn1C1CCCCC1)Nc1ccccc1F | 1.8 | -14.6 | -0.1 | -11.9 | 8.1 | nt | nt
CCCCNC(=O)C1CC(c2c(Cl)cccc2Cl)=NO1 (stereo not drawn) | 13.0* | -18.9 | -0.3 | nt | 15.2 | -2.1 | -1.3
CCOc1ccc(CCNC(=O)COC(=O)c2cccc(OC)c2O)cc1OCC | 12.8* | -18.4 | 0.0 | 4.6 | 5.6 | -2.8 | -1.6
Cc1ccc(O)c(-c2[nH]ncc2C(=O)c2ccc(Br)cc2)c1 | nt | nt | nt | nt | -10.5 | nt | nt
SMILES | S1P4 ag | S1P4 antagonist | Hsp70 act | S1P3 antag | AI-2 QS mod | S1P4 ag conf | S1P1 agonist
NS(=O)(=O)c1ccc(N2N=C(c3ccc(Br)cc3)CC2c2ccc(F)cc2)cc1 (stereo not drawn) | 24.0* | -22.8 | -0.4 | nt | 39.4 | 42.5* | 112.1*
CCOc1ccc(NC(=O)CCN2CCN(c3ccccc3)CC2)cc1 | 1.7 | 1.5 | -0.1 | -17.9 | 6.4 | nt | nt
COc1ccc(-c2cc(C(=O)N/N=C/c3ccc(OC)c(COCC(F)(F)C(F)F)c3)c3ccccc3n2)c(OC)c1 | 72.1* | -8.9 | -0.2 | nt | 44.6 | -2.1 | -6.7
CN(C)c1ccc(/C=N/NC(=O)Cn2nnc3ccccc32)cc1 | 0.6 | 1.0 | -0.1 | -24.9 | 5.9 | nt | nt
CCC(C)NC(=S)N(Cc1cc2cc(C)ccc2n2nnnc12)CC(C)(C)NC(C)C (stereo not drawn) | nt | nt | nt | nt | 2.2 | nt | nt
COc1cc(C2NC(=O)NC3=C2C(=O)OC3)cc(OC)c1OC (stereo not drawn) | -2.1 | -16.5 | nt | -4.1 | 9.5 | nt | nt

Screens from PubChem.
